Assay outcomes deposited in PubChem BioAssay by Pan Lab, Icahn School of Medicine at Mount Sinai.
RBX1-CUL1 inh = inhibitors of human ROC1-CUL1 ubiquitin ligase activity | 140,000 tested, 0.6% active | inhibition, % at 10 µM | in vitro K48 di-Ub FRET, acceptor:donor ratio, 45 min | E3 ubiquitin-protein ligase RBX1 (Homo sapiens) + Cullin-1 (Homo sapiens), P62877+Q13616 | AID 1347404, 2020; in the data active = inhibition above about 25%
Of the large screens only hits and unclear results are named; the others gave an inactive call. The full list was thinned out, with hits kept by preference.

O=C1OC2(CCCC2)OC(=O)C1=Cc1ccc2c(c1)OCO2	none
NC(=O)c1c(NC(=O)C(F)(F)F)sc2c1CCCCC2	none
O=C1c2ccccc2CSc2c(O)cccc21	none
Cc1ccc([C@H]2Nc3ccc(S(=O)(=O)Nc4cccc(Cl)c4C)cc3[C@H]3C=CC[C@H]32)cc1	none
CSc1c(C#N)c(N)nc2c(N=Nc3ccc(S(N)(=O)=O)cc3)c(N)nn12	RBX1-CUL1 inh 84.4
COc1cc(C)c(C)cc1S(=O)(=O)NC1CCCC1	none
CCCC1(C2CCN(C(=O)CCc3ccccc3OC)CC2)NC(=O)N(CCc2cccs2)C1=O (stereo not drawn)	none
COc1ccc(C(=O)NC(Nc2cccc3ccccc23)C(Cl)(Cl)Cl)cc1 (stereo not drawn)	none
CCCn1c(=O)c2c(nc3n(C(C)CC)c(C)cn23)n(C)c1=O (stereo not drawn)	none
Cc1ccc(CCNC(=O)C2CCCN(C3CCN(C(=O)C4CC4)CC3)C2)cc1 (stereo not drawn)	none
COc1ccccc1C1NCCS1 (stereo not drawn)	RBX1-CUL1 inh 33.1
O=C1C(=O)N(c2nnc(SCc3ccc(Cl)cc3)s2)C(c2cccs2)C1C(=O)c1cc2ccccc2o1 (stereo not drawn)	RBX1-CUL1 inh 45.5
CC(=O)c1ccccc(OC(=O)c2ccccc2)c1=O	RBX1-CUL1 inh 81.0
COC(=O)c1ccc(-c2c(N)sc3c(N4CCOCC4)nc4c(c23)CC(C)(C)OC4)o1	none
N=C1/C(=C/c2cccc(Br)c2)C(=O)N=C2SC(C(F)(F)F)=NN12	none
Cc1[nH]n(-c2ccccc2)c(=O)c1C(c1ccc2c(c1)OCO2)c1c(C)[nH]n(-c2ccccc2)c1=O	RBX1-CUL1 inh 46
O=C1S/C(=C\c2cc(Br)c(O)c(Br)c2)C(=O)N1Cc1ccc(F)cc1	RBX1-CUL1 inh 31
CC(C)CC(=O)NC(NC(=O)CC(C)C)c1ccc2c(c1)OCO2	none
OC(Cc1ccccc1)c1ccc2c(c1)CN(Cc1ccc3c(c1)OCCO3)CCO2 (stereo not drawn)	none
O=C1Nc2ccc(Br)cc2/C1=C/c1cc(O)c(O)c(Br)c1	RBX1-CUL1 inh 66
O=C(NNC(=O)c1cc2cc(Br)ccc2oc1=O)c1ccncc1	none
N#CC1C(=N)Oc2n[nH]c(-c3ccc(-c4ccccc4)cc3)c2C1c1ccccc1F (stereo not drawn)	none
CCCCCCN1C(=O)NC(=O)/C(=C\c2ccc3c(c2)OCO3)C1=O	none
Cc1ccccc1Sc1ccc([N+](=O)[O-])cn1	none
O=C(O)c1cc2oc3ccccc3c3ccccc3oc2cc1C(=O)Nc1cccc(Cl)c1	RBX1-CUL1 inh 40
CCOc1cc(/C=C2/C(=O)N(c3cccc(C(F)(F)F)c3)N=C2C)ccc1OCc1ccccc1	none
COc1ccc(C2C(C(=O)Nc3ccc(Cl)cc3)C(C)=Nc3ncnn32)c(OC)c1 (stereo not drawn)	none
O=S(=O)(c1ccccc1)c1nc2ccccc2nc1/C=C/c1ccccc1	none
CCOc1cc(/C=C2\C(=O)NC(=O)N(c3ccc(Cl)cc3)C2=O)cc(Br)c1O	none
CC1=NNc2nc3c(c(=O)n(Cc4cc(C)ccc4C)c(=O)n3C)n2C1	none
N#CC1=CC2CCCC2=NC1=S (stereo not drawn)	RBX1-CUL1 inh 105.7
COC(=O)[C@@H]1C[C@H](C(=O)NCCCc2ccccn2)[C@H](c2ccccc2F)N1C	none
Clc1ccc(-c2cnc3ccccc3n2)cc1	none
O=C(O)CCC(C(=O)O)N1C(=O)/C(=C/c2cccc(Br)c2)SC1=S (stereo not drawn)	none
Oc1ccc(-c2cnc3ccccc3n2)cc1	none
CCOc1cc(/C=C2\C(=O)NN(c3ccccc3)C2=O)cc(Cl)c1OCCCOc1ccc(Cl)cc1	none
CCN1CCC(NC(=O)c2c(-c3c(F)cccc3Cl)noc2C)CC1	none
Cc1cc(=O)[nH]c(SCC(=O)c2ccc(O)c(O)c2)n1	none
O=S(=O)(Cc1ccc(F)cc1)N1CCN(Cc2ccccc2)CC1	none
CCn1ncc(CN2CCC3(CCCN(C)C3=O)C2)c1C (stereo not drawn)	none
O=C1NC(=S)NC(=O)C1=Cc1cc(Cl)ccc1OCc1ccc(C(=O)O)cc1	none
CC1(C)OCC(C2OC(C)(C)OC2C(COC(=O)c2ccccc2)OC(=O)c2ccccc2)O1 (stereo not drawn)	none
CCOc1ccc(/C=C/C(=O)C2=CC(Br)=CCC(=NC)C2=O)cc1	none
CCCCCCN1C(=O)/C(=C/c2cc(OC)c(OC)c(OC)c2)N(C)C1=S	none
CCOC(=O)c1c(NC(=O)c2c(CC)noc2C)sc(C)c1C	none
Cc1cccc(OCC(=O)Nc2ccccc2OC(F)F)c1	none
Cc1ccc(N2C(=O)/C(=C/c3cn(CC(=O)O)c4ccccc34)C(=O)NC2=S)c(C)c1	RBX1-CUL1 inh 54
O=C(NCC1CCCO1)C1CCN(C2CCN(C/C=C/c3ccccc3)CC2)CC1 (stereo not drawn)	none
Cc1cc(O)ccc1NS(=O)(=O)c1ccccc1	none
Cc1ccc(-c2ccc(CNCCO)o2)cc1Cl	none
CC(C)(C)c1ccc(C(=O)Oc2cccc(/C=C3\C(=N)N4N=C(c5ccco5)SC4=NC3=O)c2)cc1	RBX1-CUL1 inh 95.7
COc1ccc(S(=O)(=O)N=C2C=CC(=O)c3ccccc32)cc1	none
COc1ccc(/C=C2\CCc3ccccc3C2=O)cc1COc1ccc(F)cc1F	none
CC(CNC(=O)/C=C/c1cccc(Cl)c1)NC(=O)/C=C/c1cccc(Cl)c1 (stereo not drawn)	none
CCOC(=O)C1C(c2ccc(N(CC)Cc3ccccc3)cc2)NC(=O)NC1(O)C(F)(F)F (stereo not drawn)	none
COc1ccc(C)cc1NC(=O)c1c(C)noc1C	none
Oc1ccc(NCc2ccccc2OCc2ccccc2F)cc1	none
CCN(CC)S(=O)(=O)Cc1cccc(Cl)c1	none
O=C(C[n+]1ccc(-c2ccccc2)cc1)c1ccccc1	none
Cc1ccc2nc(CCC(C)C3CCC4C5CC[C@@H]6CC(O)CC[C@]6(C)C5CC[C@]34C)[nH]c2c1 (stereo partly drawn)	none
O=C(C(C(F)(F)F)C(F)(F)F)N1CCN(Cc2ccccc2)CC1	RBX1-CUL1 inh 53.2
C=CCOc1cc(N(CC)CC)ccc1C=C1C(=O)NC(=S)NC1=O	none
CCOC(=O)Cn1cc(/C=C2\C(=O)NC(=O)N(Cc3ccccc3)C2=O)c2ccccc21	none
CCCCC(CC)C(=O)Nc1ccccc1 (stereo not drawn)	none
COc1cc(/C=C2\SC(=Nc3cc(C)cc(C)c3)NC2=O)cc(Br)c1O	none
COc1cc2c(c(O)c1OC)C(=O)C(=O)CC=C2	RBX1-CUL1 inh 32.5
CC1=NN(c2ccc(F)cc2)C(=O)C1=Cc1c(O)n(-c2ccccc2)c(=S)n(-c2ccccc2)c1=O	none
CN1CCN([C@@H]2CCN(C(=O)c3cc4c(s3)CCCCC4)C[C@H]2O)CC1	none
C=CCOc1c(Br)cc(/C=C2\SC(=O)N(Cc3ccc(F)cc3)C2=O)cc1OCC	none
CCCSc1nc(N)c2c3c(sc2n1)CCC3	none
CSC1=NC(=O)C(C(c2ccc(OC(C)C)cc2)C2C(=O)N=C(SC)NC2=O)C(=O)N1 (stereo not drawn)	none
CCOc1ccc(N2C(=O)C(C=Nc3cc(N)cc(C(=O)O)c3)C(=O)NC2=S)cc1 (stereo not drawn)	RBX1-CUL1 inh 90.5
O=C1N=C(Cc2ccc(-c3ccc(Cl)c(Cl)c3)o2)C(=O)N1Cc1ccccc1	none
CN(C)c1cc[n+](Cc2ccccn2)cc1	none
CCCCN1C(=O)C(=Cc2ccco2)C(=O)N(CCCC)C1=S	RBX1-CUL1 inh 98.9
CCc1ccc(S(=O)(=O)NCC(=O)O)cc1	none
O=C1c2ccccc2C(=O)C1(O)O	RBX1-CUL1 inh 46
COCCOC(=O)C1C(C)=NC(=O)NC1c1cn(-c2ccccc2)nc1-c1ccc(OC)c(Cl)c1 (stereo not drawn)	none
CCOc1ccc(S(=O)(=O)Nc2cc3c(C(=O)OC)c(COC)oc3c3ccccc23)cc1	none
Nc1c(C(=O)Nc2nc(-c3ccccc3)cs2)sc2nc(-c3cccs3)cc(C(F)(F)F)c12	none
Cc1ccc(CCC(=O)NCc2ccccc2C)cc1	none
O=c1[nH]c(=O)c2cc(CO)cnc2[nH]1	none
Cn1ccnc1CNC(=O)c1cc(CN2CCC(Cc3ccccc3)CC2)on1	none
O=C1C2=CC(C=NCC(O)CO)C(=O)N2c2ccccc21 (stereo not drawn)	RBX1-CUL1 inh 25
